PubChem BioAssay (NCI)
“And” between values parts separate entries of the source, which are not always exact repeats. Equal values may be shown once. Compounds without any hit were thinned out: in the full panel of roughly 83,000, 20% have a hit.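 For each line, cells grew in 96-well plates with the test compound present at a single concentration for 48 hours.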 The source made the active and inactive calls. Rule for the calls: active = growth percent below 10; inactive = the rest.

System: UACC-62 melanoma
Assay: NCI-60 one-dose screen, 48 h (100 = growth as untreated, 0 = no growth, -100 = all killed)
Settings: 10 µM unless noted

SMILES | growth
CC1=CC(=O)c2ccc(C)cc2C1=O | -90.3% [100 µM] (active) and -100% [100 µM] (active)
CN(C)c1ccc(/C=N/n2c(-c3ccccc3)nc3ccccc3c2=O)cc1 | 47.5% [100 µM] (inactive) and 13.6% [100 µM] (inactive)
NC(Cc1ccc(S(=O)(=O)O)cc1)C(=O)NC(Cc1ccc(S(=O)(=O)O)cc1)C(=O)NC(Cc1ccc(S(=O)(=O)O)cc1)C(=O)NC(Cc1ccc(S(=O)(=O)O)cc1)C(=O)O (stereo not drawn) | 86.3% [100 µM] (inactive) and 93.4% [100 µM] (inactive)
CC1CC(C(=O)OC2OC(COC3OC(CO)C(OC4OC(C)C(O)C(O)C4O)C(O)C3O)C(O)C(O)C2O)C2CCC3(C)C(=CCC4(C)C3CCC3C(C)(CO)C(O)C(O)CC34C)C2C1C (stereo not drawn) | -93.3% [100 µM] (active) and -100% [100 µM] (active)
CC(=N/N=C/c1ccccn1)/C(C)=N/N=C(C)/C(C)=N/N=C(C)/C(C)=N/N=C(C)/C(C)=N\N=C\c1ccccn1 | 92.9% [100 µM] (inactive) and 85% [100 µM] (inactive)
C=CCn1c2c(c3ccccc3c1=O)C(=O)c1ccccc1-2 | 66.9% [100 µM] (inactive) and 11.1% [100 µM] (inactive)
C=C1CC2(C)CCC(OC(=O)C3(C)OC3C)C(C)(OC(C)=O)C2CC1=C(C)C (stereo not drawn) | 75.8% [100 µM] (inactive) and 12.7% [100 µM] (inactive)
COc1ccc(-c2coc3c4c(ccc3c2=O)OCO4)cc1OC | 43.3% [100 µM] (inactive) and 6.94% [100 µM] (active)
